Results filed as inconclusive are left out. Active and inactive are the calls of the source. Unless noted, the call rests on the fitted dose curve; in most records, active means well fitted curve in the direction sought with a large enough effect in the repeat runs; inconclusive means weak or mixed curves; inactive means no such curve, though single readings can be large; an effect the other way counts as inactive or inconclusive.
Assays:
[1] = target: Retinoic acid receptor RXR-alpha (Homo sapiens) (UniProt P19793); test: qHTS assay to identify small molecule agonists of the RXR signaling pathway (AID 1159527; calls by dose curve; further: nearly all actives have a fitted effect of over 35% in size)
Sequence of Retinoic acid receptor RXR-alpha (Homo sapiens) (P19793 whole entry, looked up): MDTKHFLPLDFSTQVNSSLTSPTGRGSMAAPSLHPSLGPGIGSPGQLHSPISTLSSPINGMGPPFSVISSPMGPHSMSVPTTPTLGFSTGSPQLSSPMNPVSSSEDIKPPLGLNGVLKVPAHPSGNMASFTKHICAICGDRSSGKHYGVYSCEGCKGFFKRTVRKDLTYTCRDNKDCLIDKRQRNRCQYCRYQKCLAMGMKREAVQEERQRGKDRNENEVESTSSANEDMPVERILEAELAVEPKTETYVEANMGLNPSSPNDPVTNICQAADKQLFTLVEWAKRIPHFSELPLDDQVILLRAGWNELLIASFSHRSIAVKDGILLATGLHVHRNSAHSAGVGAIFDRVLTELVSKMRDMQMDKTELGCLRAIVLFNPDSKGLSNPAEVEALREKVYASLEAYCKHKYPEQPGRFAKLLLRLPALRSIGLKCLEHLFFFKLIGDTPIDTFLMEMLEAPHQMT
How it was run: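 Read-out: beta-lactamase FRET ratio (405 nm excitation, 460 and 530 nm emission) after 2 hr substrate loading at room temperature. Cells were RXR-alpha-UAS-bla HEK 293T treated with compounds for 16 hr in 2% charcoal-stripped FBS medium.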

[2] = qHTS assay to identify small molecule agonists of the RXR signaling pathway - cell viability counter screen (AID 1159529); further: series mostly up to about 77 µM; nearly all actives have a fitted effect of over 50% in size
How it was run: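 HEK 293T RXRa-bla cells, 2% CS-FBS; 5 h settle; cpd 16 h 37 C, 5% CO2; CellTiter-Glo 30 min RT, luminescence. Tetraoctyl ammonium bromide as positive control.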

[3] = qHTS assay to identify small molecule antagonists of the retinoid acid receptor (RAR) signaling pathway - cell viability counter screen (AID 1159551); further: nearly all actives have a fitted effect of over 35% in size
How it was run: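 Cytotoxicity counter screen in C3RL4 cells: 6 h compound exposure with 1 uM retinol (final), viability from cellular ATP by luminescence.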

[4] = qHTS assay to identify small molecule antagonists of the retinoic acid receptor (RAR) signaling pathway (AID 1159552; further: nearly all actives have a fitted effect of over 50% in size)
How it was run: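 Cells of the C3RL4 line were seeded, incubated overnight, then dosed with compounds in DMSO followed immediately by retinol (1 uM final). Six hours later luciferase detection reagent went in; signal was measured after 30 min at RT.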

[5] = qHTS assay to identify small molecule agonists of the retinoic acid receptor (RAR) signaling pathway (AID 1159553); further: potency means the concentration at half of the fitted maximal effect
How it was run: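 Agonist activity was scored in C3RL4 cells bearing a retinoic acid response element luciferase construct. Cells were treated with compounds for 6 hr at 37 C, and luciferase signal was measured as luminescence.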

[6] = qHTS assay to identify small molecule antagonists of the estrogen related receptor (ERR) signaling pathway from Tox21 library - cell viability counter screen (AID 1224834); further: nearly all actives have a fitted effect of over 30% in size
How it was run: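 Cytotoxicity of test substances is gauged in the same ERR cells used for the antagonist screen, after 17.5 h of compound treatment at 37 C, by CellTiter-Fluor fluorescence measured after 30 min.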

[7] = target: Luciferin 4-monooxygenase (Photinus pyralis) (UniProt P08659); test: qHTS assay to identify small molecule inhibitors of firefly luciferase (AID 1224835); further: nearly all actives have a fitted effect of over 25% in size; further: potency means the concentration at half of the fitted maximal effect; on activity change, negative = inhibition: series mostly up to about 120 µM
Sequence of Luciferin 4-monooxygenase (Photinus pyralis) (P08659 whole entry, looked up): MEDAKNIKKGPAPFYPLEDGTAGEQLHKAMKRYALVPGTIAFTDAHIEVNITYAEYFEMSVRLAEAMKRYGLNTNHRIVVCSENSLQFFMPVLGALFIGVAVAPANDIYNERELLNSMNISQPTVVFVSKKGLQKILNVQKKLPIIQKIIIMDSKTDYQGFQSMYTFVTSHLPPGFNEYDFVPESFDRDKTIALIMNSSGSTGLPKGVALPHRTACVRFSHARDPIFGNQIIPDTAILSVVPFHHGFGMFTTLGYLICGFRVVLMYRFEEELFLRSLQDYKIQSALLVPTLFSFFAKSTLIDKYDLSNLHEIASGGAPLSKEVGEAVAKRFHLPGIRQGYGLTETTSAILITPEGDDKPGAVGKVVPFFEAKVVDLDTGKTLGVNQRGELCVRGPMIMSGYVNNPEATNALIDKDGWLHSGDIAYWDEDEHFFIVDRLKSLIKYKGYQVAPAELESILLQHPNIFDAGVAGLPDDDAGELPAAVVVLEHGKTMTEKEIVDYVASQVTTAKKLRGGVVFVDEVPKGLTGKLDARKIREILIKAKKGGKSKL
How it was run: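 Biochemical qHTS: compounds run as interplate titrations against purified firefly enzyme, with D-luciferin and ATP each at its KM concentration. Light output recorded by CCD imaging.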

[8] = qHTS assay to identify small molecule agonists of the constitutive androstane receptor (CAR) signaling pathway - cell viability counter screen (AID 1224836); further: series mostly up to about 92 µM; nearly all actives have a fitted effect of over 45% in size
How it was run: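 HepG2-CYP2B6-hCAR, 2500 cells/well, 4 h pre-incubation; cpd 15 conc + PK11195 0.75 uM final; 23 h, 37 C/5% CO2; CellTiter-Fluor, fluorescence.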

[9] = qHTS assay to identify small molecule antagonists of the constitutive androstane receptor (CAR) signaling pathway - cell viability counter screen (AID 1224837); further: series mostly up to about 92 µM; nearly all actives have a fitted effect of over 45% in size
How it was run: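 Multiplexed cytotoxicity read-out for the CAR antagonist screen: double-stable HepG2-CYP2B6-hCAR cells co-treated with 50 nM CITCO (final) and compound over 15 concentrations, incubated 23 hr, then assessed by CellTiter-Fluor fluorescence.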

[10] = target: Nuclear receptor subfamily 1 group I member 3 (Homo sapiens) (UniProt Q14994); test: qHTS assay to identify small molecule antagonists of the constitutive androstane receptor (CAR) signaling pathway (AID 1224838); further: nearly all actives have a fitted effect of over 40% in size
Sequence of Nuclear receptor subfamily 1 group I member 3 (Homo sapiens) (Q14994 whole entry, looked up): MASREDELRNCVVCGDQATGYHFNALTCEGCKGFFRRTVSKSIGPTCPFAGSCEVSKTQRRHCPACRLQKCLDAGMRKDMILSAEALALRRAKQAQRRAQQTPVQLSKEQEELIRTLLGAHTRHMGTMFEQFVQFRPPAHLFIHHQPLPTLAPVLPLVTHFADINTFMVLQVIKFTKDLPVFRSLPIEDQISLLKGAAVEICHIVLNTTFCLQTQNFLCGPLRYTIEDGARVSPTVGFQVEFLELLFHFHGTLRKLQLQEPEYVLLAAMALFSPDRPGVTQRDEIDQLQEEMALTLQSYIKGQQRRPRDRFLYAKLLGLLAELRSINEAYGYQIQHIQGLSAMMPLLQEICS
How it was run: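 Compounds were titrated across 15 concentrations onto HepG2 cells double-stably expressing hCAR and a CYP2B6-2.2kb reporter, together with 50 nM CITCO (final). After 24 h at 37 C, luciferase activity was measured by luminescence.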

[11] = target: Nuclear receptor subfamily 1 group I member 3 (Homo sapiens) (UniProt Q14994); test: qHTS assay to identify small molecule agonists of the constitutive androstane receptor (CAR) signaling pathway (AID 1224839); further: nearly all actives have a fitted effect of over 15% in size; further: potency means the concentration at half of the fitted maximal effect;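 on activation: HepG2 cells stably carrying human CAR and a CYP2B6 luciferase reporter; series mostly up to about 92 µM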
How it was run: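 HepG2-CYP2B6-hCAR cells, 2500/well, 4 h pre-incubation; compounds 15 conc.; PK11195 0.75 uM final; 24 h, 37 C/5% CO2; ONE-Glo luciferase read.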

[12] = qHTS assay to identify small molecule antagonists of the estrogen related receptor signaling pathway with the pleiotropic PPARgamma coactivator (PGC) from Tox21 10K library - cell viability counter screen (AID 1224840; active means well fitted cell-killing curve with a large enough effect in the repeat runs, not every such curve was filed as active; further: nearly all actives have a fitted effect of over 40% in size)
How it was run: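 Step one, plate 2,000 PGC/ERR cells per well; step two, incubate 6 h at 37 C/5% CO2; step three, pin-transfer compounds; step four, incubate 17.5 h; step five, add CellTiter-Fluor and read fluorescence after 30 min.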

[13] = target: Thyrotropin receptor (Homo sapiens) (UniProt P16473); test: qHTS assay to identify small molecule agonists of the thyroid stimulating hormone receptor (TSHR) signaling pathway (AID 1224843; calls by dose curve; further: nearly all actives have a fitted effect of over 45% in size)
Sequence of Thyrotropin receptor (Homo sapiens) (P16473 whole entry, looked up): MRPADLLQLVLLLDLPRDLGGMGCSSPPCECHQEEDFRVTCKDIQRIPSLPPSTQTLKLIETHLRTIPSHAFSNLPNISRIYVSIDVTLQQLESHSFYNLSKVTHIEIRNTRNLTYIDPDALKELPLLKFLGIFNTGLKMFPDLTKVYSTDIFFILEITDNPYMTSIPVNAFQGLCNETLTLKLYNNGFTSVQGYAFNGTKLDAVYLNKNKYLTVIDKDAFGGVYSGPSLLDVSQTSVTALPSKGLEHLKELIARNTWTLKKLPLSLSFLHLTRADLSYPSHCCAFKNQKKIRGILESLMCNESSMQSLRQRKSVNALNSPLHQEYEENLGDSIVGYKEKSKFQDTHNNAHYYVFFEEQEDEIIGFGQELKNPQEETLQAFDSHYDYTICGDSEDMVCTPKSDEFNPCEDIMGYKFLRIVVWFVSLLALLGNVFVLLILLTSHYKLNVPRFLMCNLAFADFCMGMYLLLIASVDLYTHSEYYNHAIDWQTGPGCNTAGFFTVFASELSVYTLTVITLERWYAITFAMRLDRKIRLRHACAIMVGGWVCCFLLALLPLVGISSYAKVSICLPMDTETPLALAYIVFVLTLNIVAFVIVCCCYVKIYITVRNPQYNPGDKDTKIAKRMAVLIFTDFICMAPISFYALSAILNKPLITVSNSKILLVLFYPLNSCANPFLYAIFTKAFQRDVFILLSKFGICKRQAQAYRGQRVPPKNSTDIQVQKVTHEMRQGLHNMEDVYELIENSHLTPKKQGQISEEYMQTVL
How it was run: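 TSHR-HEK293 cells in agonist mode, 30 min room-temperature step, then cAMP measured by competitive HTRF (cAMP-d2 with anti-cAMP cryptate) after 1 h at room temperature. Tested at 15 concentrations in triplicate.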

[14] = qHTS assay to identify small molecule agonists of the hypoxia (HIF-1) signaling pathway - cell viability counter screen (AID 1224844; calls by dose curve; further: nearly all actives have a fitted effect of over 50% in size)
How it was run: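 Tox21 10K compounds were added to HRE-bla ME-180 cells (0.5% dialyzed FBS) and incubated 17 hrs at 37C; ATP-based CellTiter-Glo luminescence then reported cell viability in the same wells.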

[15] = qHTS assay to identify small molecule agonists of H2AX (AID 1224845; active means well fitted activation curve with a large enough effect in the signal ratio in the repeat runs, not every such curve was filed as active; the % refers to the signal ratio)
How it was run: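 Wild-type CHO-K1 cells, plated overnight, exposed 3hr at 37C to 15 concentrations (0.76% DMSO final). Lysed, then HTRF anti-pH2AX (S139) cryptate and anti-H2AX-d2 antibodies, 24 hr room temperature; 665/620 nm emission read.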

[16] = qHTS assay to identify small molecule agonists of the hypoxia (HIF-1) signaling pathway (AID 1224846; active means well fitted activation curve with a large enough effect in the signal ratio in the repeat runs, not every such curve was filed as active; the % refers to the signal ratio)
How it was run: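 Steps: seed ME-180 HRE-bla cells (2,000/well, 0.5% dialyzed FBS); incubate 5 hrs at 37C; pin-transfer compounds or DMSO; incubate 17 hrs; add LiveBLAzer B/G substrate CCF4-AM; measure reporter activation by FRET.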

[17] = qHTS assay to identify small molecule agonists of H2AX - cell viability counter screen (AID 1224847; calls by dose curve; further: top concentration of the series differs between compounds; nearly all actives have a fitted effect of over 30% in size)
How it was run: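 Cells plated first: CHO-K1, 1000 per well in 10% FBS medium, incubated overnight at 37C. Then 15-point compound titration added (final DMSO 0.76%) for 3 hr. Finally CellTiter-Glo added and luminescence read.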

[18] = qHTS assay to identify small molecule antagonists of the estrogen related receptor signaling pathway with the pleiotropic PPARgamma coactivator (PGC) from Tox21 10K library (AID 1224841; call rule not given here; further: series mostly up to about 92 µM; actives are mostly falling curves and most rising ones were filed inactive; nearly all actives have a fitted effect of over 50% in size)
How it was run: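 Antagonism in this quantitative HTS is taken from loss of luciferase signal in PGC/ERR cells. Cells (2,000/well) are treated with compounds in DMSO after a 6 h settling period and read by One-Glo luminescence after 18 h.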

[19] = qHTS assay to identify small molecule agonists of the estrogen related receptor signaling pathway with the pleiotropic PPARgamma coactivator (PGC) from Tox21 10K library (AID 1224842); further: nearly all actives have a fitted effect of over 15% in size
How it was run: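 PGC/ERR reporter cell line, 2,000 cells per well, incubated 6 h at 37 C before 23 nL compound in DMSO was added. After 18 h at 37 C, One-Glo luminescence read following 30 min at room temperature.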

[20] = qHTS assay to identify small molecule antagonists of the estrogen related receptor (ERR) signaling pathway from Tox21 library (AID 1224848); further: nearly all actives have a fitted effect of over 50% in size
How it was run: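 ERR reporter cell line (from NTP) seeded 2,000 cells/well, rested 6 h at 37 C/5% CO2, then pin-dosed with compounds in DMSO. After 18 h at 37 C, ONE-Glo added; luminescence read after 30 min at room temperature.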
On the % scale 0 is the no-effect control and ±100 the full control effect.

CC1(C)Oc2ccc(C#N)cc2[C@@H](N2CCCC2=O)[C@@H]1O
inactive: Potency [1] | outcome [2] | outcome [3] | outcome [4] | Potency [5] | outcome [6] | Potency [7] | outcome [8] | outcome [9] | Potency [10] | Potency [11] | outcome [12] | outcome [13] | outcome [14] | outcome [15] | outcome [16] | outcome [17]

CCCCCCC1(C)CCC(=O)O1 (centres undefined)
inactive: Potency [1] | outcome [2] | outcome [3] | outcome [4] | Potency [5] | outcome [6] | Potency [7] | outcome [8] | outcome [9] | Potency [10] | Potency [11] | outcome [12] | outcome [13] | outcome [14] | outcome [15] | outcome [16]

CC(C)OC(=O)CCC(=O)OC(C)C
inactive: Potency [1] | outcome [2] | outcome [3] | outcome [4] | Potency [5] | outcome [6] | Potency [7] | outcome [8] | outcome [9] | Potency [10] | Potency [11] | outcome [12] | outcome [13] | outcome [14] | outcome [15] | outcome [16] | outcome [17]

CC1=C(C(=O)O)N2C(=O)[C@@H](NC(=O)[C@H](N)C3=CCC=CC3)[C@H]2SC1
inactive: Potency [1] | outcome [2] | outcome [3] | outcome [4] | Potency [5] | outcome [6] | Potency [7] | outcome [8] | outcome [9] | Potency [10] | Potency [11] | outcome [12] | outcome [13] | outcome [14] | outcome [15]

CN(C)CCCO[C@@H]1[C@H]2OC(C)(C)O[C@H]2O[C@@H]1C(O)CO (some centres undefined)
inactive: Potency [1] | outcome [2] | outcome [3] | outcome [4] | Potency [5] | outcome [6] | Potency [7] | outcome [8] | outcome [9] | Potency [10] | Potency [11] | outcome [12] | outcome [18] | outcome [19] | outcome [14] | outcome [15] | outcome [17] | Potency [20]

N#Cc1cscn1
inactive: Potency [1] | outcome [2] | outcome [3] | outcome [4] | Potency [5] | outcome [6] | Potency [7] | outcome [8] | outcome [9] | Potency [10] | Potency [11] | outcome [12] | outcome [13] | outcome [14] | outcome [15] | outcome [16] | outcome [17]

N[C@@H](Cc1ccc(O)cc1)C(=O)O
inactive: activation [1] 0.71% [at 6.98 µM] | activity change, negative = cytotoxicity [2] 2.08% [at 6.97 µM] | activity change, negative = cytotoxicity [3] -0.852% [at 8.39 µM] | activity, negative = inhibition [4] 7.5% [at 8.39 µM] | activation [5] 0.0879% [at 8.36 µM] | viability change, negative = cytotoxic [6] 1.55% [at 8.39 µM] | activity change, negative = inhibition [7] 1.38% [at 10.5 µM] | viability change, negative = cytotoxic [8] -0.95% [at 8.39 µM] | activity change, negative = cytotoxicity [9] 8.2% [at 8.39 µM] | activity, negative = inhibition [10] -4.54% [at 8.39 µM] | activation [11] -2.78% [at 8.39 µM] | viability change, negative = cytotoxic [12] 3.49% [at 8.39 µM] | activation [13] 8.55% [at 8.39 µM] | activity change, negative = cytotoxicity [14] 2.31% [at 6.97 µM] | activation (H2AX phosphorylation) [15] 0.078% [at 14 µM]

CC1c2ccccc2CN1NC(=O)c1ccc(Cl)c(S(N)(=O)=O)c1 (centres undefined)
inactive: Potency [1] | outcome [2] | outcome [3] | outcome [4] | Potency [5] | outcome [6] | Potency [7] | outcome [8] | outcome [9] | Potency [10] | Potency [11] | outcome [12] | outcome [19] | outcome [13] | outcome [14] | outcome [15] | outcome [16] | outcome [17] | Potency [20]

O=C=NCC1CCCC(CN=C=O)C1 (centres undefined)
inactive: Potency [1] | outcome [2] | outcome [3] | outcome [4] | Potency [5] | outcome [6] | Potency [7] | outcome [8] | outcome [9] | Potency [10] | Potency [11] | outcome [12] | outcome [13] | outcome [14] | outcome [15] | outcome [16]

O=C(O)CCCCCC(=O)O
inactive: Potency [1] | outcome [2] | outcome [3] | outcome [4] | Potency [5] | outcome [6] | Potency [7] | outcome [8] | outcome [9] | Potency [10] | Potency [11] | outcome [12] | outcome [18] | outcome [19] | outcome [14] | outcome [16] | outcome [17] | Potency [20]

ONc1ccccc1
active: Potency [5] 24.1 µM | Potency [7] 22.2 µM | Potency [11] 60.5 µM
inactive: Potency [1] | outcome [2] | outcome [3] | outcome [4] | outcome [6] | outcome [8] | outcome [9] | Potency [10] | outcome [12] | outcome [18] | outcome [13] | outcome [14] | outcome [15] | outcome [16] | Potency [20]

c1ccc(B(c2ccccc2)c2ccccc2)cc1
inactive: Potency [1] | outcome [2] | outcome [3] | outcome [4] | outcome [6] | outcome [8] | outcome [9] | Potency [10] | outcome [12] | outcome [18] | outcome [19] | outcome [14] | outcome [15] | outcome [16] | Potency [20]
active: Potency [5] 54.4 µM | Potency [7] 31.7 µM | Potency [11] 48.5 µM

CN(C)CCCCl
inactive: Potency [1] | outcome [2] | outcome [3] | outcome [4] | Potency [5] | outcome [6] | Potency [7] | outcome [8] | outcome [9] | Potency [10] | Potency [11] | outcome [12] | outcome [13] | outcome [14] | outcome [15] | outcome [16] | outcome [17]

CC(C)Nc1ccccc1
inactive: Potency [1] | outcome [2] | outcome [3] | outcome [4] | Potency [5] | outcome [6] | Potency [7] | outcome [8] | outcome [9] | Potency [10] | Potency [11] | outcome [12] | outcome [13] | outcome [14] | outcome [15] | outcome [16] | outcome [17]

COC(=O)c1cc(Cl)cc(Cl)c1
inactive: Potency [1] | outcome [2] | outcome [3] | outcome [4] | Potency [5] | outcome [6] | Potency [7] | outcome [8] | outcome [9] | Potency [10] | Potency [11] | outcome [12] | outcome [13] | outcome [14] | outcome [15] | outcome [16]

Source: PubChem BioAssay (Tox21)
